# Assay results reported in the supplement of paper PMC7156485.
# Counter-ions that a name gives are not always drawn.
# Tested on: TDF
# Test: cell number relative to DMSO (% of DMSO); higher = more cells (less growth inhibition / toxicity)
# Conditions: concentration: 10 µM; 24 h
# How it was run: (§1)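 Cell number or H1.0 nuclear intensity appears as percent of the plate control, based on the median of replicates. Measurements came from HCC1569 and TDF cells exposed in triplicate to compounds at 10 µM for 24 h at 37 °C, then imaged in six fields per well at ×10. Positional effects were smoothed out of HCC1569 values.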
# 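Wherever H1.0 immunofluorescence intensity relative to DMSO is given: TDF is a line of transformed human dermal fibroblasts of mesenchymal origin.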
# 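Wherever cell number relative to DMSO is given: TDF denotes transformed human dermal fibroblasts of mesenchymal origin.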
row,Structure (SMILES),cell number
1,O=C(c1ccc(C(=O)N2CCC(N3CCCC3)CC2)c(Nc2ccccc2)c1)N1CCC(N2CCCC2)CC1,104
2,COc1cc(CCC(C)=O)ccc1O [Vannilylacetone],90.8
3,O=c1ccc2ccc(O)c(O)c2o1 [Daphnetin],87.6
4,O=c1c(O)c(-c2ccccc2O)oc2cc(O)cc(O)c12 [Datiscetin],106
5,COc1cc(CC(=O)O)ccc1O [4-Hydroxy-3-methoxyphenylacetic acid],106
6,O=C(O)CC/C=C\C[C@H]1CO[C@@H](c2ccccc2Cl)O[C@H]1c1ccccc1O,96.5

# Tested on: TDF
# Test: H1.0 immunofluorescence intensity relative to DMSO (% of DMSO); higher = stronger H1.0 induction, active = 120 or more
# Conditions: concentration: 10 µM; 24 h
# How it was run: as §1
row,Structure (SMILES),H1.0 immunofluorescence intensity
1,COCCc1ccc(OCC(O)CNC(C)C)cc1.COCCc1ccc(OCC(O)CNC(C)C)cc1.O=C(O)C(O)C(O)C(=O)O (racemic),95.6 (inactive)
2,O=c1[nH]c(=O)n(C2CCCO2)cc1F (stereo unspecified) [Ftorafur],99.6 (inactive)
3,CC12CCC3c4ccc(O)cc4CCC3C1CC(O)C2O (stereo unspecified) [Estriol],101 (inactive)
4,CC1CCN(C(=O)CC#N)CC1N(C)c1ncnc2[nH]ccc12 (stereo unspecified) [Tasocitinib],89.1 (inactive)
5,COC(=O)C(N)Cc1ccc(Cl)cc1.Cl (racemic) [DL-p-Chlorophenylalanine methyl ester hydrochloride],107 (inactive)
6,N[C@H](CO)C(=O)O [D-Serine],87.2 (inactive)
7,O=C1NC(=O)C(=Cc2ccc3c(c2)OC(F)(F)O3)S1 [PI 3-KbInhibitor II],103 (inactive)
8,O=C(Nc1ccc(Oc2ccnc3[nH]ccc23)c(F)c1)c1cccn(-c2ccc(F)cc2)c1=O,95.1 (inactive)
9,NC(=S)c1ccc[n+](C2OC(COP(=O)([O-])OP(=O)(O)OCC3OC(n4cnc5c(N)ncnc54)C(OP(=O)([O-])O)C3O)C(O)C2O)c1.[Na+] (stereo unspecified) [Thio-NADP sodium],91.7 (inactive)
10,c1ccc(C2CN3CCSC3=N2)cc1 (stereo unspecified) [Levamisole],102 (inactive)
11,CCN(CC)C(=S)SSC(=S)N(CC)CC [Disulfiram],123 (active)
12,CC1C(=O)N=C2Nc3cccc(Cl)c3CN21 (stereo unspecified) [Quazinone],94.9 (inactive)
13,"COc1ccc(/C=C\c2cc(OC)c(OC)c(OC)c2)cc1O [2-methoxy-5-[(Z)-2-(3,4,5-trimethoxyphenyl)ethenyl]phenol]",179 (active)
14,COc1ccc2cc(OCC3(C(=O)O)CN(C(=O)c4ccc(F)cc4)C3)ccc2c1,93.7 (inactive)
15,CC(CCc1ccccc1)NCC(O)c1ccc(O)c(C(N)=O)c1.Cl (stereo unspecified) [Labetalol hydrochloride],83.5 (inactive)
16,Cn1cc(-c2ccc3nnc(C(F)(F)c4ccc5ncccc5c4)n3n2)cn1,96.1 (inactive)
17,Nc1nc(=O)n(C2CSC(CO)O2)cc1F (stereo unspecified) [Emtricitabine],96.1 (inactive)
18,NS(=O)(=O)c1cc2c(cc1Cl)NC(C1CC3C=CC1C3)NS2(=O)=O (stereo unspecified) [Cyclothiazide],111 (inactive)
19,CN1CCC(=C2c3ccccc3CC(=O)c3sccc32)CC1 [Ketotifen],97.6 (inactive)
20,Cc1cc(CS(=O)(=O)c2ccccc2)cc(OCc2ccc(CN3CCC[C@@H]3CO)cc2)c1 [PF-543 hydrochloride],102 (inactive)

row,Structure (SMILES),H1.0 immunofluorescence intensity
1,Cc1nc(Nc2ncc(C(=O)Nc3c(C)cccc3Cl)s2)cc(N2CCN(CCO)CC2)n1 [Dasatinib],107 (inactive)
2,CN1CCCCC1CCN1c2ccccc2Sc2ccc(S(C)=O)cc21.O=S(=O)(O)c1ccccc1 (stereo unspecified) [Mesoridazine besylate],92.4 (inactive)
3,CC[C@H](C(=O)Nc1ccccc1N1CCCC1)c1ccccc1 [(2S)-2-Phenyl-N-[2-(1-pyrrolidinyl)phenyl]butanamide],96.1 (inactive)
4,"O=C(O)CCC(C(=O)O)N1C(=O)c2ccccc2C1=O [L-Glutamic acid, N-phthaloyl-]",91.4 (inactive)
5,CCCCCCCCCCCC=CCCCCCC(=O)O [7(E)-Nonadecenoic acid],96.9 (inactive)
6,CC1CCCC(C)N1NC(=O)c1ccc(Cl)c(S(N)(=O)=O)c1 (stereo unspecified) [Clopamide],94.9 (inactive)
7,C[C@@H](Nc1ncnc2[nH]c(-c3ccc(O)cc3)cc12)c1ccccc1,108 (inactive)
8,CC(C)(Oc1ccc(CCNC(=O)c2ccc(Cl)cc2)cc1)C(=O)O [Bezafibrate],97.9 (inactive)
9,COc1ccccc1CNCCCCCCNCCCCCCCCNCCCCCCNCc1ccccc1OC.Cl.Cl.Cl.Cl [Methoctramine tetrahydrochloride],103 (inactive)
10,O=C1NC(C(=O)O)CS1 (stereo unspecified) [Procysteine],97.1 (inactive)
11,Nc1ccc(S(=O)(=O)Nc2ncccn2)cc1 [Sulfadiazine],95.6 (inactive)
12,CCC(=O)OC1(C(=O)CCl)C(C)CC2C3CCC4=CC(=O)C=CC4(C)C3(F)C(O)CC21C (stereo unspecified) [Clobetasol Propionate],87.8 (inactive)
13,CCCCCCCCCC(=O)NC(CN1CCOCC1)C(O)c1ccccc1 (racemic),96.7 (inactive)
14,CCCCCOC(=O)Nc1nc(=O)n(C2OC(C)C(O)C2O)cc1F (stereo unspecified) [Capecitabine],101 (inactive)
15,O=C(c1ccc(C(=O)N2CCC(N3CCCC3)CC2)c(Nc2ccccc2)c1)N1CCC(N2CCCC2)CC1,86.5 (inactive)
16,COc1cc(CCC(C)=O)ccc1O [Vannilylacetone],95.6 (inactive)
17,O=c1ccc2ccc(O)c(O)c2o1 [Daphnetin],100 (inactive)
18,O=c1c(O)c(-c2ccccc2O)oc2cc(O)cc(O)c12 [Datiscetin],92.1 (inactive)
19,COc1cc(CC(=O)O)ccc1O [4-Hydroxy-3-methoxyphenylacetic acid],102 (inactive)
20,O=C(O)CC/C=C\C[C@H]1CO[C@@H](c2ccccc2Cl)O[C@H]1c1ccccc1O,95.5 (inactive)
